Shown are actives, neighbours in structure and some others; about 21% of the full set was active somewhere.
NS1 inh: qHTS Assay for Inhibitors of Influenza NS1 Protein Function | Potency, µM (highest dose often 46.1 µM), for the others: at the highest dose activity, positive = more growth | hit rate 0.4% among 270,000 | AID 2326, 2010; calls by dose curve; note: potency is the fitted concentration of half-maximal effect; actives are rising curves; nearly all actives have a fitted effect of over 50% in size
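Read-out: OD600 growth recovery of NS1-expressing budding yeast. Cells grown overnight at 30C in -URA glucose medium, washed, resuspended and diluted 1:100 in 2% galactose assay medium, pH 6.0. Same strain lacking NS1 served as positive control.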
Pf growth 96h: Primary qHTS for delayed death inhibitors of the malarial parasite plastid, 96 hour incubation. AID 504834, 2011. hit rate 6.9% among 320,000. Potency, µM (series often up to 28.7 µM), for inactives: at the highest dose activity change, negative = inhibition, hits mostly inhibitors. P. falciparum luciferase reporter growth, 96 h; note: potency is the fitted concentration of half-maximal effect; % is set by controls: 0 for no effect and ±100 for the full control effect
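P. falciparum expressing integrated firefly luciferase, in erythrocytes at 2% hematocrit, 0.05% parasitemia, incubated with compounds 96 h at 37 C, 5% CO2. Growth inhibition read as loss of luminescence; two-generation exposure targets delayed-death apicoplast inhibitors.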
Cycloheximide cs: Cycloheximide Counterscreen for Small Molecule Inhibitors of Shiga Toxin; cell reporter, cycloheximide protein synthesis inhibition counterscreen; hit rate 12% among 300,000; max response, %; in the data active = max response mostly above about 13%, no sharp cut-off; inactive = mostly below about 14%; note: read at 38.3 µM for the half of the compounds with a filed dose; 0% is about no effect
Shiga toxin inh: A qHTS for Small Molecule Inhibitors of Shiga Toxin; Vero cells, Shiga toxin protein synthesis inhibition reporter; inhibition, % at 38.7 µM; hit rate 9.2% among 290,000; AID 2315, 2010; in the data active = inhibition mostly above about 28%, no sharp cut-off; inactive = mostly below about 43%; note: 0% is about no effect
Pf growth 48h: Primary qHTS for delayed death inhibitors of the malarial parasite plastid, 48 hour incubation. AID 504832, 2011. hit rate 5.9% among 310,000. P. falciparum luciferase growth in erythrocytes, 48 h. Potency, µM (highest dose often 28.7 µM), for inactives: at the top dose activity change, negative = inhibition, most hits filed as inhibitors; note: potency is the fitted concentration of half-maximal effect; % is set by controls: 0 for no effect and ±100 for the full control effect
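Firefly luciferase activity from engineered P. falciparum reports growth; inhibitors lower the luminescent signal. Cultures contained 2% hematocrit erythrocytes at 0.1% final parasitemia.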
Giardia FBPA inh: qHTS Assay for Inhibitors of Fructose-1,6-bisphosphate Aldolase from Giardia Lamblia; A8B2U2; purified Giardia FBPA; Potency, µM (highest dose often 59.6 µM), for inactives: at the highest dose activity, negative = inhibition, actives largely listed as inhibitors; hit rate 0.71% among 290,000; AID 2451, 2010; note: potency is the fitted concentration of half-maximal effect; % is set by controls: 0 for no effect and ±100 for the full control effect; nearly all actives have a fitted effect of over 55% in size
Target sequence (A8B2U2 whole entry, looked up): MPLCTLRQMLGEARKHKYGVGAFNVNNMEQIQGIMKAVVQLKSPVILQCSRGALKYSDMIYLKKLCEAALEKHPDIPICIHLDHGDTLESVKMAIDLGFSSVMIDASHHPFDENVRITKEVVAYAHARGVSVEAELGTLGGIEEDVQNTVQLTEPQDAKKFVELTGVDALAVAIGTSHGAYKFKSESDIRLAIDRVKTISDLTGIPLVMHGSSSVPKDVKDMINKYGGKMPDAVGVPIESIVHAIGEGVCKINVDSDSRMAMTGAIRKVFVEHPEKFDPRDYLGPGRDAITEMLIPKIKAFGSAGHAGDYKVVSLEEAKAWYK
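40 nM FBPA preincubated 10 min at RT with compound (up to 57.5 uM final), then substrate plus GAPDH/TPI/NAD/arsenate coupling and diaphorase/resazurin added. Fluorescence read after 20 min at RT, 525/598 nm.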
Starred values were filed as active, the others as inactive; ? = inconclusive; . = no result given. Unless noted, calls come from the whole dose curve; as a rule, active = well fitted curve in the direction sought with a large enough effect; inconclusive = small, poorly fitted or top-dose-only effect, or another doubt; inactive = no such curve, though single readings can be large; an effect the other way counts as inactive or inconclusive.

SMILES | NS1 inh | Pf growth 96h | Cycloheximide cs | Shiga toxin inh | Pf growth 48h | Giardia FBPA inh
CSc1ccc(/C=C/C(=O)c2ccc(NC(C)=O)cc2)cc1 | -12.1% | 0.657µM* | 32.9* | 59.5* | -3.5% | 2.4%
COc1cc(/C=C(\C#N)c2nc3ccccc3[nH]2)cc(Br)c1OCc1ccccc1 | -2.7% | -15.3% | 12.3* | 14.7 | 2.94µM* | -12.9%
CS(=O)(=O)Nc1cccc(C2=NN(C(=O)c3ccccc3)C(c3cccs3)C2)c1 (centres undefined) | 3.3% | 26.2% | 0.6 | -5.4 | 13.1µM* | -6.4%
CCOC(=O)c1cc(-c2ccc(OC)cc2)n[nH]1 | -3.3% | 22.6% | 69.4* | 100.7* | 55.1% | -1.4%
O=C(O)C1C2C=CC(O2)C1C(=O)Nc1cccc(C(F)(F)F)c1 (centres undefined) | -1.0% | 10.4µM* | -1.1 | -6.4 | -10.4% | -1.7%
CCC(C)NC(=O)c1cc2cc3ccc(OC)cc3nc2o1 (centres undefined) | 5.2% | 8.5% | 29.9* | 38.7* | ? | -4.4%
CCOC(=O)C1=C(O)/C(=C/c2ccc(-c3ccccc3C(=O)O)o2)SC1=Nc1ccc(OC)cc1 | 12.6% | 1.1% | -6.8 | -13.6 | -20.8% | -4.1%
CC1CN(S(=O)(=O)c2csc(C(=O)Nc3ccccc3)c2)CC(C)O1 (centres undefined) | 7.7% | 32.9% | -1.3 | 3.7 | -0.3% | .
O=C(Nc1nc(-c2cc(F)ccc2F)cs1)C1=COCCO1 | . | 68.6% | . | . | 48.2% | .
N#CC1(NC(=O)Cn2cc(C(F)(F)F)cc(Cl)c2=O)CCCCC1 | 5.8% | 4.4% | -2.7 | -4.0 | -4.0% | .
O=C(c1ccc(CS(=O)c2cccc(Cl)c2)o1)N1CCCCCC1 (centres undefined) | 3.5% | ? | 3.6 | 36.3 | 4.7% | .
Cc1csc(NC(=O)C2CCCCN2S(=O)(=O)c2ccccc2)n1 (centres undefined) | 1.2% | -0.9% | 13.4* | 25.5 | ? | -15.9%
Cn1nc(C(=O)Nc2nc(-c3ccc(F)cc3)cs2)ccc1=O | -3.6% | 0.6% | -0.8 | -3.2 | -4.0% | 0.0%
C/C(=N/NC(=O)c1ccccc1)c1ccc(NC(=O)C(F)(F)F)cc1 | 5.4% | 31.1% | 43.1* | 135.4* | 58.0% | -6.1%
CC(CNC(=O)CN(C)CC(=O)Nc1ccccc1Br)c1ccccc1 (centres undefined) | . | -2.7% | . | . | -17.6% | .
CSc1ccc(NC(=O)Nc2ccc(C(=O)NCC(=O)O)cc2)cc1 | -1.6% | 4.6% | 15.7 | 11.4 | 140.9% | 5.7%
CC(=O)c1ccc(S(=O)(=O)N2CCCCC2C(=O)O)cc1 (centres undefined) | . | ? | -0.9 | 7.0 | 12.6% | 2.2%
CC(C)c1nc2oc3c(N(C)CCO)ncnc3c2c2c1CCC2 | 6.9% | 0.828µM* | -1.9 | -2.1 | ? | -9.4%
CCOC(=O)C(C)Sc1nnc(NC(=O)c2cccc([N+](=O)[O-])c2C)s1 (centres undefined) | 4.2% | ? | -8.2 | -13.8 | -6.4% | -8.7%
O=[N+]([O-])c1cccc(/C=C/c2ccccn2)c1 | -7.8% | 228.2% | 28.7* | 53.9* | 145.8% | -11.6%
COc1ccc(NC(=O)COC(=O)c2ccc(OC)c(S(=O)(=O)N3CCCC3)c2)cc1OC | . | 39.2% | . | . | 14.7% | .
O=C(OCC(=O)N1CCCC1)c1ccc(O)cc1 | 4.6% | 47.2% | 11.0 | 31.5 | 33.5% | -3.0%
Cc1cc(C(=O)CN2C(=O)NC3(CCCc4ccccc43)C2=O)c(C)n1Cc1ccco1 (centres undefined) | 0.1% | . | 1.8 | 2.8 | 1.65µM* | -5.9%
O=C(CCN1C(=O)[C@@H]2Cc3ccccc3CN2C1=O)Nc1cccc(F)c1 | -2.5% | -5.7% | 2.1 | 1.6 | -12.5% | .
C#CCN1CCN(c2cccc(C(F)(F)F)c2)CC1 | . | 20.3% | 0.2 | -10.1 | 35.2% | 1.6%
O=C(c1cc(COc2ccc3ncccc3c2)on1)N1CCCCCC1 | -9.6% | -17.3% | 17.5 | 48.6* | 18.6% | -1.6%
O=c1[nH]n(-c2ccc(F)cc2)c2ncccc12 | -98.1% | 1.4% | 8.8 | -9.0 | ? | -0.7%
COC(=O)C(C)(C)ONC(=O)Nc1ccccc1[N+](=O)[O-] | -3.0% | 17.6% | -2.4 | -6.6 | -13.0% | -1.5%
COCCNc1nc(SCC(=O)N2CCN(c3ccccc3)CC2)nc2ccccc12 | -6.8% | 69.0% | -1.4 | -8.4 | ? | 3.2%
CNc1c([N+](=O)[O-])cnn1-c1ccccc1Cl | 6.6% | 56.9% | 15.3* | 6.1 | 48.2% | 1.4%

Assay outcomes from PubChem BioAssay.
